Results from PubChem BioAssay.
Unmarked numbers belong to inactive results. Activity calls are given as the source filed them. Cut-off read from the data, not from the text of the source, unless noted: active = inhibition above about 44%; inactive = the rest.

Assays:
[1] = StAR promoter reporter inhibitors, counter-screen for LRH-1 inverse agonist project, cell-based, luminescence, high throughput (AID 651611; in the data active = inhibition above about 28%); details: StAR promoter luciferase reporter counterscreen, at 3.6 µM, hits give high values
[2] = target: Nuclear receptor subfamily 5 group A member 2 (Homo sapiens) (UniProt O00482); test: NR5A2 activity suppression in reporter cells – cell-based, luminescence, confirmation (AID 651613; in the data active = inhibition above about 42%;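 note: HEK293T cells co-transfected with LRH-1 and StAR promoter luciferase reporter; 0% = vehicle wells and 100% = parental cells lacking receptor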); details: cell-based LRH-1 luciferase reporter, inverse agonism; at 3.6 µM; hits give high values
Chain of Nuclear receptor subfamily 5 group A member 2 (Homo sapiens) (O00482 whole entry, looked up): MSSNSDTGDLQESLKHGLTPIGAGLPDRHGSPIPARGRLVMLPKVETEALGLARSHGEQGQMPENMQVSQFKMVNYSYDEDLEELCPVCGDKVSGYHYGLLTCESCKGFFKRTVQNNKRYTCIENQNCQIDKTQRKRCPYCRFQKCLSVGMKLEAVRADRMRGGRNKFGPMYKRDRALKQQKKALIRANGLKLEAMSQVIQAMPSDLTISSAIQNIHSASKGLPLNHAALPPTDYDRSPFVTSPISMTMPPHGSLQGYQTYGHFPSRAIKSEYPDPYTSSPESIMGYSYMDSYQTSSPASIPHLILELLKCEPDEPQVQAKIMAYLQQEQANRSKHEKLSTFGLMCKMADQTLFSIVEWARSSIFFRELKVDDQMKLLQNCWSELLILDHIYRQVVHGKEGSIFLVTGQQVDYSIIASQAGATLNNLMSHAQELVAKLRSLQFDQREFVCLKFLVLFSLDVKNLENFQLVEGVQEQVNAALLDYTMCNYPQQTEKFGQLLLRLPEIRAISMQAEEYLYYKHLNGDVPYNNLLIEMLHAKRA

[3] = target: Steroidogenic factor 1 (Homo sapiens) (UniProt Q13285); test: inverse agonism at SF1 nuclear receptor – cell-based, luminescence, high throughput, counter-screen for LRH-1 inverse agonist project (AID 651614); details: cell-based SF1 luciferase reporter, at 3.6 µM, hits give high values;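 note: cells cotransfected with StAR promoter reporter and SF1 expression vector; 0% = vehicle on cells with receptor and 100% = vehicle on cells lacking receptor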
Chain of Steroidogenic factor 1 (Homo sapiens) (Q13285 whole entry, looked up, the tested form may be a part): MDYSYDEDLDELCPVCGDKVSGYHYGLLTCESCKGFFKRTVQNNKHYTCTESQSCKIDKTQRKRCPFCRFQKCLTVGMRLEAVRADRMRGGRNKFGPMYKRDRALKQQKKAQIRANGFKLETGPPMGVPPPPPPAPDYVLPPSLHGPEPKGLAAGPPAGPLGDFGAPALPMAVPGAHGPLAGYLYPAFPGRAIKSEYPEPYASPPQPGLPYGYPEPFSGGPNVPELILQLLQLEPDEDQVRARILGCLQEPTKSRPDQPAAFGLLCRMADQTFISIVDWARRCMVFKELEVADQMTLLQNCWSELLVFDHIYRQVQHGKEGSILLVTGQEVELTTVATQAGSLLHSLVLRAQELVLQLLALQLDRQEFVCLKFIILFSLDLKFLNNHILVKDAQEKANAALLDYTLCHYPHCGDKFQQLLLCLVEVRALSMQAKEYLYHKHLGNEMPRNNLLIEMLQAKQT

[4] = compounds suppressing VP16-driven luciferase signal – cell-based, luminescence, high throughput, counter-screen for LRH-1 inverse agonist project (AID 651615; in the data active = inhibition above about 33%); details: Gal4-VP16 luciferase reporter cells, at 3.6 µM, hits give high values

SMILES | inhibition [1] | inhibition [2] | inhibition [3] | inhibition [4] [%]
O=C(CSc1n[nH]c(-c2ccccc2)n1)Nc1ccc(N2CCOCC2)cc1 | 1.99% | 56.6% (active) | 49% (active) | -15.3
O=C(NNc1ccccc1)C(=O)NNS(=O)(=O)c1ccc([N+](=O)[O-])cc1 | 1.65% | 12.9% | 27.1% | 20.1
COc1cc(/C=N/n2nnnc2N)ccc1OCc1c(C)no[n+]1[O-] | 9.05% | 54.4% (active) | 42.6% | 10.5
CN(C)S(=O)(=O)c1cccc(C(=O)OCC(=O)Nc2ccc3c(c2)OCCO3)c1 | 17.9% | 51.5% (active) | 52.3% (active) | 10.7
CC(C)OC(=O)C(=O)NNc1ccccc1 | 12.3% | 12.2% | 4.1% | 11.9
Cc1nc(C)c(-c2csc(Nc3cccnc3)n2)s1 | -12.1% | 41.5% (active) | 35.4% | -47.9
Cc1csc(NC(=O)CSc2nc3[nH]c(=O)cc(O)c3s2)n1 | 15.2% | 60.5% (active) | 68.1% (active) | -21.4
COc1ccc(NC(=O)COC(=O)/C=C/C(=O)OCC(=O)Nc2ccc(OC)c(Cl)c2)cc1Cl | 6.28% | 50.8% (active) | 53.9% (active) | -16
COc1ccc(NC(=O)CSc2nc(N)c(-c3ccccc3)c(=O)[nH]2)cc1 | 9.25% | 63.2% (active) | 57.5% (active) | -7.75
Cc1ccsc1CNc1ncnc2ccc(-c3c(C)noc3C)cc12 | 54.5% (active) | 37.9% | 28.7% | -142
COc1ccc(NC(=O)COC(=O)c2c(-c3ccccc3)noc2C)cc1 | 15.3% | 63% (active) | 66.1% (active) | -5.04
O=C(Nc1ccccc1C(=O)NC1CC1)c1ccc([N+](=O)[O-])o1 | 22.3% | 62.9% (active) | 65.1% (active) | -5.35
CCOc1ccc(NC(=O)CSc2nc3c(c(=O)n2-c2ccccc2OC)SCC3)cc1 | 8.34% | 63.1% (active) | 58.7% (active) | -10.6
COC(=O)c1ccc(NC(=O)CN2CCN(S(=O)(=O)c3cc(Cl)ccc3OC)CC2)cc1 | 9.56% | 60.3% (active) | 57.5% (active) | 7.76
COc1ccc(CCNC(=O)c2ccccc2NC(=O)CN2CCN(c3ccccc3O)CC2)cc1 | 33.3% (active) | 48% (active) | 50.4% (active) | -22.9
